Measured values reported in PubChem BioAssay AID588689 (Southern Research Specialized Biocontainment Screening …, 2011).
About 1,000 (0.29%) of roughly 340,000 compounds were called active. Cut-off read from the data, not from the text of the source: inconclusive = inhibition above about 29% without an active follow-up result; inactive = below that. The list is a sample of the results. Potency and affinity values are given separately.

Molecular target: Genome polyprotein (Dengue virus type 2 (strain 16681-PDK53)) (UniProt P29991)
Assay: flavivirus cap methylation enzyme inhibition – biochemical, confirmation dose response, primary screen (AID 588689)
Settings: Dengue-2 NS5 methyltransferase capping enzyme assay, at 25 µM, stronger effect = higher value
[1] = measured here: pilot screen replicate inhibition

Chain of Genome polyprotein (Dengue virus type 2 (strain 16681-PDK53)) (P29991 whole entry, looked up): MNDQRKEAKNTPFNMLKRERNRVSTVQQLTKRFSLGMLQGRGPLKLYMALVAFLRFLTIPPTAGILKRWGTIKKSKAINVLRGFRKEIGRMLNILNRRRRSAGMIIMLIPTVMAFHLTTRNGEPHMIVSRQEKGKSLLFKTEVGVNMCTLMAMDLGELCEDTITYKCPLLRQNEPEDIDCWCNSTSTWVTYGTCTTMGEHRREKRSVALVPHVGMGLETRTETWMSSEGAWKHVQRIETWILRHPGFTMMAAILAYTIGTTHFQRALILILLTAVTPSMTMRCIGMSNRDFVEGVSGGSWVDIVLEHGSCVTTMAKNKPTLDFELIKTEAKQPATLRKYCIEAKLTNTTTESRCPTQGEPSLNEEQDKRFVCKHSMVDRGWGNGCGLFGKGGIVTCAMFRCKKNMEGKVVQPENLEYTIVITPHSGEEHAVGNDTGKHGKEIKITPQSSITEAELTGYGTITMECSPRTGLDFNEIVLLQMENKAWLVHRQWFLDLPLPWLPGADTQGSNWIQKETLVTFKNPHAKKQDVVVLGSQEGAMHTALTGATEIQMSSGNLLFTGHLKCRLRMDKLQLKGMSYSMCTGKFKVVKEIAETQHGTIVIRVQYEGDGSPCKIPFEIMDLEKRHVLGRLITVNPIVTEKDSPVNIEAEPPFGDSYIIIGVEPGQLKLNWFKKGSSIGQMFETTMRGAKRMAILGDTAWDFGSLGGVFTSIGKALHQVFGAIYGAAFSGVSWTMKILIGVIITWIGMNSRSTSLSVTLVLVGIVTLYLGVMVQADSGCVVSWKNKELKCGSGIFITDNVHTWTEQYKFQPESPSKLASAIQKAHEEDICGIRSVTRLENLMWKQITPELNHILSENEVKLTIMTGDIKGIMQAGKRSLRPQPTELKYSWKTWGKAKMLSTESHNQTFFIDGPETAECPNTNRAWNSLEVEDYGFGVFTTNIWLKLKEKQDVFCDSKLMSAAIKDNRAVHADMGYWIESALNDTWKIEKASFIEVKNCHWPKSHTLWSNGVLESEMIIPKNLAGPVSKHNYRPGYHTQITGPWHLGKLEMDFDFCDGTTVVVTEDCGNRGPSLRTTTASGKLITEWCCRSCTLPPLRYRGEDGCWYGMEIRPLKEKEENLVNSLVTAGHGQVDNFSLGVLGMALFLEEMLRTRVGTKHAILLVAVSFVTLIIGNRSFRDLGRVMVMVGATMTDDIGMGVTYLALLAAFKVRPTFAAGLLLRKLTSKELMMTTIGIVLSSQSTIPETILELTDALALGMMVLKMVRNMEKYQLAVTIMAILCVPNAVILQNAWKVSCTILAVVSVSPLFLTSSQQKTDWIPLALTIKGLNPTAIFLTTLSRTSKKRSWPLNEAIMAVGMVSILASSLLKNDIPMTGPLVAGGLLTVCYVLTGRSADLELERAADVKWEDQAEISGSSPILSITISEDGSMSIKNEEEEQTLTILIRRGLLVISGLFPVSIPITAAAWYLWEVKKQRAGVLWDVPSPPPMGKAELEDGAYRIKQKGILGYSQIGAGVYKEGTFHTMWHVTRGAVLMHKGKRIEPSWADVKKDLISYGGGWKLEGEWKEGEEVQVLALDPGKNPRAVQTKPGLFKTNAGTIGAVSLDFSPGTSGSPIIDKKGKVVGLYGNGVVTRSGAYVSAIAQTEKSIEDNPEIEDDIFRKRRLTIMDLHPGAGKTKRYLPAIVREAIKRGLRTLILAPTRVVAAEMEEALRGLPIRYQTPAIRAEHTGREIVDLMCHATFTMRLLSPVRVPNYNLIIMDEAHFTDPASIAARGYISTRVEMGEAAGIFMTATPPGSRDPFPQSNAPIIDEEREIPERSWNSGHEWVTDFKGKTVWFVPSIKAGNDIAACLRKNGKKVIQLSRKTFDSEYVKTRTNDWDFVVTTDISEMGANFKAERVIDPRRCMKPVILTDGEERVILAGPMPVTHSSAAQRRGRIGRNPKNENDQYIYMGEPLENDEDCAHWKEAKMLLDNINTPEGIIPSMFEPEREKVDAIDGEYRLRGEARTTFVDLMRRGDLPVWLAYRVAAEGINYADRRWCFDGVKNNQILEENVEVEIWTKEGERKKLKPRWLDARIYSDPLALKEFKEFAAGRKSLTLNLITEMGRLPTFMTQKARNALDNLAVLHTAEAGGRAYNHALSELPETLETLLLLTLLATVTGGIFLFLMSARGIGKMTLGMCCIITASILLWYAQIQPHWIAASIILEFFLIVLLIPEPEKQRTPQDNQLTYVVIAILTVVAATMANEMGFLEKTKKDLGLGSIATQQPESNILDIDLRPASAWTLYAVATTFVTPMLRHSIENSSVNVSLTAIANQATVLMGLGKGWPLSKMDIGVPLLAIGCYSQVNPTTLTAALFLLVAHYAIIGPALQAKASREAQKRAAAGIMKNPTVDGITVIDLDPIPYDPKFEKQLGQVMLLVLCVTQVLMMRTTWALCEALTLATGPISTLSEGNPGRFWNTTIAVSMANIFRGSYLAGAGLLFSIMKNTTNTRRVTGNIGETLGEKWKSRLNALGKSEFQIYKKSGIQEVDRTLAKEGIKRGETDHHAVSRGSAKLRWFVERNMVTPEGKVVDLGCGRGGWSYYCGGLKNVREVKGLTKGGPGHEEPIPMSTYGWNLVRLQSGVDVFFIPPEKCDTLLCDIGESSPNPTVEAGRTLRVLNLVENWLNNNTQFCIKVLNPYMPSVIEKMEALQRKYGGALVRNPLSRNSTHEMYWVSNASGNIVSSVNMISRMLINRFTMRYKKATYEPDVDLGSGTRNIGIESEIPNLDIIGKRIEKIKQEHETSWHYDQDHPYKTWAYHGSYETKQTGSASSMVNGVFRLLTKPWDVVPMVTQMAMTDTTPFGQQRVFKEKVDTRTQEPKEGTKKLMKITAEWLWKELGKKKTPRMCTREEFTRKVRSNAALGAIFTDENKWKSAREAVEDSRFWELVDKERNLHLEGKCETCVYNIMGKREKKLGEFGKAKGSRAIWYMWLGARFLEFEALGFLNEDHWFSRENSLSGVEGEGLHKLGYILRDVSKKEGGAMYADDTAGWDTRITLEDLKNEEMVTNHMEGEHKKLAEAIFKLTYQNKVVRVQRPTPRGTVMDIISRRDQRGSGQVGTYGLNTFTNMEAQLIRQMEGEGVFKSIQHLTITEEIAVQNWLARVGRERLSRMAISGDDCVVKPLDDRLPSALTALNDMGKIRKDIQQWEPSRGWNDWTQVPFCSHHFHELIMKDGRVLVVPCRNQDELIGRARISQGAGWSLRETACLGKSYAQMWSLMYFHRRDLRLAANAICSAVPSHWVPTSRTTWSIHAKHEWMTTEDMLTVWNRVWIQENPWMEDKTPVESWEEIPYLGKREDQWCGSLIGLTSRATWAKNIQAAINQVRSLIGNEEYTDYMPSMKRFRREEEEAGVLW

Row | Structure (SMILES) | inhibition | inhibition [1]
1 | Cc1cc(C)n(CC(=O)NNC(=O)COc2ccc(Cl)cc2Cl)n1 | -9.01% (inactive) | 
2 | COc1ccc2c(c1)[nH]c1c(=O)n(CCN3CCOCC3)cnc12 | -4.77% (inactive) | 
3 | O=C(CN(C(=O)Cn1nnc(-c2ccc(F)cc2)n1)c1ccc(F)cc1)NC1CCCC1 | -4.85% (inactive) | 
4 | O=C(NCc1ccco1)c1nc2c(nnn2Cc2ccccc2Cl)c(=O)[nH]1 | -1.35% (inactive) | 
5 | O=C(NCc1cccs1)c1nc2c(nnn2Cc2ccc(F)cc2)c(=O)[nH]1 | -3.42% (inactive) | 
6 | COc1cc(/C=C2\SC(=O)N(Cc3ccc(F)cc3)C2=O)cc([N+](=O)[O-])c1O | 14.6% (inactive) | 
7 | COc1cc(/C=C2\SC(=O)N(c3ccc(Cl)cc3)C2=O)cc([N+](=O)[O-])c1O | 3.7% (inactive) | 
8 | CC(C)c1ccc(CCNC(=O)CCNS(=O)(=O)c2ccc(Br)cc2)cc1 | 2.95% (inactive) | 
9 | CC1CCCN(CCCOc2ccc(Br)cc2Cl)C1 (stereo not drawn) | -5.92% (inactive) | 
10 | C=CCn1c(SCC(=O)c2[nH]c(C)c(C(=O)OCC)c2C)nc2scc(-c3ccccc3)c2c1=O | 0.73% (inactive) | 
11 | O=c1cc(-c2ccccc2)nc(SCc2ccccc2F)[nH]1 | -2.34% (inactive) | 
12 | CCC1Nc2ccccc2-c2nnc(SC)nc2O1 (stereo not drawn) | 6.45% (inactive) | 
13 | Nc1ccccc1-c1nnc(SCc2ccccc2F)[nH]c1=O | 2.71% (inactive) | 
14 | CCSc1nnc2c(n1)OC1(CCCC1)Nc1ccccc1-2 | -4.17% (inactive) | 
15 | Cc1[nH]c(C)c(S(=O)(=O)N(Cc2ccccc2)C(C)C)c1C(=O)N1CCCC1 | -0.98% (inactive) | 
16 | COc1ccc(S(=O)(=O)N2CCN(C(=O)CCOc3ccccc3)CC2)cc1OC | 4.1% (inactive) | 
17 | O=C(O)C1CCC(NSc2ccccc2[N+](=O)[O-])CC1 (stereo not drawn) | 7.73% (inactive) | 
18 | CCN(CC(=O)Nc1ccc(NC(C)=O)cc1)C(=O)c1ccc(N2CCC(C)CC2)c([N+](=O)[O-])c1 | -0.77% (inactive) | 
19 | CCN(CC(=O)Nc1ccc(NC(C)=O)cc1)C(=O)c1ccc(NC2CC2)c([N+](=O)[O-])c1 | -1.48% (inactive) | 
20 | O=C(O)c1ccccc1NSc1ccccc1[N+](=O)[O-] | 21.6% (inactive) | 
21 | O=C(O)c1cccc2c1-c1c(cccc1[N+](=O)[O-])C2 | -1.17% (inactive) | 

Row | Structure (SMILES) | inhibition | inhibition [1]
22 | Cc1ccc2c(c1C)NC(C(=O)O)C1CC=CC21 (stereo not drawn) | 9.74% (inactive) | 
23 | Cc1occc1C(=O)NNC(=O)COc1ccc(Br)cc1Br | -1.83% (inactive) | 
24 | CCNC(=O)C1CCCN(c2nc(C)cc(C)n2)C1 (stereo not drawn) | 3.17% (inactive) | 
25 | Cc1nn(C(=O)c2ccc3c(c2)OCO3)c(N)c1-c1ccccc1 | -2.78% (inactive) | 
26 | CCc1ccc(/C=C2\SC(=S)N(CCCC(=O)Nc3nccs3)C2=O)cc1 | 5.18% (inactive) | 
27 | COc1ccc(C(=O)Cn2c(C(C)=O)nc3ccccc32)cc1 | -4.63% (inactive) | 
28 | COc1ccc(N2CCN(C(=O)CC3NC4CCCCC4NC3=O)CC2)cc1 (stereo not drawn) | 4.8% (inactive) | -0.61%
29 | CCC(Oc1ccccc1)C(=O)N1CCN(S(=O)(=O)c2ccccc2)CC1 (stereo not drawn) | -3.63% (inactive) | 
30 | Cc1cccc(C)c1N(CC(=O)NCc1ccco1)C(=O)CNS(=O)(=O)c1ccc(F)cc1 | -7.48% (inactive) | 
31 | CC1(C)C(=O)C2(CCCCC2)C(=O)OC1c1ccc(O)cc1 (stereo not drawn) | 5.67% (inactive) | 
32 | O=S(=O)(c1ccc(Br)cc1Cl)N1CCN(CCO)CC1 | 0.74% (inactive) | 
33 | OCCOCCN1CCN(C(=S)Nc2ccccc2)CC1 | -12.4% (inactive) | 
34 | Cc1cc(=O)oc2c(CN3CCN(CCO)CC3)c(O)ccc12 | -1.72% (inactive) | 
35 | O=[N+]([O-])c1ccc(N2CCN(CCOCCO)CC2)c([N+](=O)[O-])c1 | -3.06% (inactive) | 
36 | Cc1noc(C)c1C(=O)OCC(=O)N1CCc2ccccc21 | -4.42% (inactive) | 
37 | CN(C(=O)c1ccc(NC(=O)Cc2ccc(NC(=O)C3CCCN(C(=O)C4CCC4)C3)cc2)cc1)C1CC1 (stereo not drawn) | -5.79% (inactive) | 
38 | Cc1ccc(NC(=O)CSc2nncs2)cc1Cl | -5.19% (inactive) | 
39 | O=C(c1ccc(F)cc1F)N1CCCc2ccccc21 | -15% (inactive) | 
40 | Cc1ccccc1C(=O)Nc1ccc(S(=O)(=O)Nc2onc(C)c2C)cc1 | -6.85% (inactive) | 
41 | Cc1noc(NS(=O)(=O)c2ccc(NC(=O)c3cccc(S(=O)(=O)Nc4ccccc4F)c3)cc2)c1C | -5.34% (inactive) | 
42 | Cc1noc(NS(=O)(=O)c2ccc(NC(=O)c3ccc(F)cc3)cc2)c1C | 11.3% (inactive) | 

Row | Structure (SMILES) | inhibition | inhibition [1]
43 | Cc1noc(NS(=O)(=O)c2ccc(NC(=O)c3cc(F)c(F)c(F)c3F)cc2)c1C | 8.65% (inactive) | 
44 | CC(=O)C1=C(O)C(=O)N(Cc2ccccc2)C1c1ccc(N(C)C)cc1 (stereo not drawn) | -5.27% (inactive) | -5.49%
45 | CC(C1CC1)N(Cc1ccccc1)C(=O)NC(=O)c1cccc(F)c1 (stereo not drawn) | -0.76% (inactive) | 
46 | O=C(CN1C(=O)C2CC=CCC2C1=O)Nc1cc(C(F)(F)F)ccc1N1CCCC1 (stereo not drawn) | 4.32% (inactive) | 
47 | CC1(C)CC[C@]2(C(=O)O[C@@H]3OC(CO)[C@@H](O)[C@H](O)[C@H]3O)CC[C@]3(C)C(=CCC4[C@@]5(C)CC[C@H](O[C@@H]6OC(C(=O)O)[C@@H](O)[C@H](O)[C@H]6O)C(C)(C)C5CC[C@]43C)[C@@H]2C1 (stereo partly drawn) | 20.2% (inactive) | 2.42%
48 | CC1(C)CC[C@]2(C(=O)O[C@@H]3O[C@H](CO)[C@@H](O)[C@H](O)[C@H]3O)CC[C@]3(C)C(=CCC4[C@@]5(C)CC[C@H](O[C@@H]6O[C@H](C(=O)O)[C@@H](O[C@H]7OC[C@@H](O)[C@@H](O)[C@@H]7O)[C@H](O)[C@H]6O)C(C)(C)C5CC[C@]43C)[C@@H]2C1 (stereo partly drawn) | -9.97% (inactive) | 
49 | COCCCN(Cc1ccco1)C(=O)CSc1nc2ncccc2[nH]1 | -4.52% (inactive) | 
50 | Cc1oc(-c2ccccc2Cl)nc1CS(=O)CC(=O)NCCCN1CC(C)CC(C)C1 (stereo not drawn) | 2.33% (inactive) | 
51 | COc1cccc(/C=C2\Oc3cc(OCC(=O)N4CCC[C@H]4C(=O)O)ccc3C2=O)c1 | 2.17% (inactive) | 
52 | COc1ccc(/C=C2\Oc3cc(OCC(=O)N4CC(O)C[C@H]4C(=O)O)ccc3C2=O)cc1OC (stereo partly drawn) | -10.1% (inactive) | 
53 | CC(=O)CCS(=O)(=O)c1ccc(Oc2ccc(S(=O)(=O)CCC(C)=O)cc2)cc1 | 3.83% (inactive) | 
54 | COc1cccc(Nc2nc3ccccc3nc2NS(=O)(=O)c2cccs2)c1 | 16.4% (inactive) | 3.81%
55 | O=C(O)c1ccc(Nc2nc3ccccc3nc2NS(=O)(=O)c2cccs2)cc1 | 19.7% (inactive) | 
56 | Cc1cccc(S(=O)(=O)Nc2nc3ccccc3nc2Nc2cccc(C(=O)O)c2)c1 | 27.7% (inactive) | 
57 | O=C(O)c1cccc(Nc2nc3ccccc3nc2NS(=O)(=O)c2ccccc2)c1 | 19.8% (inactive) | 
58 | CC(=O)Nc1ccc(S(=O)(=O)Nc2nc3ccccc3nc2Nc2ccccc2)cc1 | -18.8% (inactive) | 
59 | O=C(O)c1cccc(Nc2nc3ccccc3nc2NS(=O)(=O)c2ccc(F)cc2)c1 | 8.81% (inactive) | 
60 | CCc1ccc(/C=C2\SC(=S)N(CCCC(=O)N(CCO)c3ccccc3)C2=O)cc1 | 2.75% (inactive) | 
61 | Cc1ccc(-c2nc3ccccc3[nH]2)cc1NC(=O)c1sc2cc(Cl)ccc2c1Cl | -3.63% (inactive) | 
62 | CCC(C)C(NC(=O)c1ccccc1NC(=O)c1ccccc1)C(=O)O (stereo not drawn) | -1.16% (inactive) | 
63 | O=C(NNC(=O)c1ccccc1-n1cccc1)c1cccc(Cl)c1 | -3.46% (inactive) | 

Row | Structure (SMILES) | inhibition | inhibition [1]
64 | CCCC(C)NNC(=O)c1cc2ccccc2[nH]1 (stereo not drawn) | 0% (inactive) | 
65 | COc1ccc(Cl)cc1Nc1nc(-c2sc(NC(=O)C(C)(C)C)nc2C)cs1 | -12% (inactive) | 
66 | Cc1ccc(-c2cccc(C3CC=CC4C3C(=O)N(Cc3ccccc3)C4c3cc(C)ccc3F)c2)cc1 (stereo not drawn) | -5.46% (inactive) | 
67 | COc1cc(S(=O)(=O)Nc2cccc(C)c2)ccc1NC(=O)c1ccncc1 | -1.47% (inactive) | 
68 | N#CC1=C(N)C2=CCCC[C@H]2[C@H](c2cccc(F)c2)C1(C#N)C#N | -4.34% (inactive) | 
69 | O=C(O)c1ccccc1NS(=O)(=O)c1ccc(NN=Cc2ccccc2F)c([N+](=O)[O-])c1 | 9.54% (inactive) | 
70 | CC(=O)Nc1ccc(C=NNc2ccc(S(=O)(=O)Nc3ccccc3C(=O)O)cc2[N+](=O)[O-])cc1 | 12.4% (inactive) | 
71 | COc1ccc(C=NNc2ccc(S(=O)(=O)Nc3ccccc3C(=O)O)cc2[N+](=O)[O-])c(OC)c1 | 17% (inactive) | 
72 | COc1cc(C=NNc2ccc(S(=O)(=O)Nc3ccccc3C(=O)O)cc2[N+](=O)[O-])ccc1O | 17.4% (inactive) | 
73 | CCOc1ccc(OCC)c(S(=O)(=O)n2cnc(C)c2)c1 | 4.27% (inactive) | 
74 | CC(C)N1CCc2c(sc(NC(=O)c3ccco3)c2C(N)=O)C1 | -17.8% (inactive) | 
75 | O=C(NN=C1CCN(Cc2ccccc2)CC1)c1ccccc1 | -11% (inactive) | 
76 | CSc1nc(N)nc2c1ncn2CC(=O)NCCCc1ccccc1 | -9.58% (inactive) | -1.21%
77 | Cc1cc(O)c(C(C)C)cc1N=Cc1cc([N+](=O)[O-])ccc1O | 73.1% (inactive) | 
78 | Cc1cc(O)c(C(C)C)cc1N=Cc1ccccc1O | 73.5% (inactive) | 
79 | CN(C(=O)c1cc(C(=O)N(C)c2ccccc2)cc([N+](=O)[O-])c1)c1ccccc1 | -8.48% (inactive) | 
80 | Cc1oc2ccc(O)cc2c1C(=O)c1ccc(Br)cc1 | 1.53% (inactive) | 
81 | Cc1ccc(C(=O)c2coc3cc([N+](=O)[O-])c(O)c([N+](=O)[O-])c23)cc1 | 8.29% (inactive) | 
82 | Cc1oc2ccc(O)cc2c1C(=O)c1ccc([N+](=O)[O-])cc1 | -2.6% (inactive) | 
83 | COc1ccc(OC)c(C(=O)c2c(C)oc3cc([N+](=O)[O-])c(O)c([N+](=O)[O-])c23)c1 | 25.1% (inactive) | 
